# From the supplement of paper PMC11732987, “Enantioselective OTUD7B fragment discovery through chemoproteomics screening and high-throughput optimisation” (Communications Chemistry, 2025)
# Unmarked numbers belong to inactive results.
# Legend:
# Test in all cases: log2 ratio of Biotin-Ahx-Ub-VS probe labelling (fragment/DMSO); higher = less target engagement (more negative = stronger competition), active = hit call of the paper (q ≤ 0.05, log2 ratio ≤ -1)
# Settings in all cases: compound concentration: 200 uM; treatment time: 3 h
# USP19 = molecular target: T1, USP19 (UniProt O94966)
# T1 sequence (whole entry): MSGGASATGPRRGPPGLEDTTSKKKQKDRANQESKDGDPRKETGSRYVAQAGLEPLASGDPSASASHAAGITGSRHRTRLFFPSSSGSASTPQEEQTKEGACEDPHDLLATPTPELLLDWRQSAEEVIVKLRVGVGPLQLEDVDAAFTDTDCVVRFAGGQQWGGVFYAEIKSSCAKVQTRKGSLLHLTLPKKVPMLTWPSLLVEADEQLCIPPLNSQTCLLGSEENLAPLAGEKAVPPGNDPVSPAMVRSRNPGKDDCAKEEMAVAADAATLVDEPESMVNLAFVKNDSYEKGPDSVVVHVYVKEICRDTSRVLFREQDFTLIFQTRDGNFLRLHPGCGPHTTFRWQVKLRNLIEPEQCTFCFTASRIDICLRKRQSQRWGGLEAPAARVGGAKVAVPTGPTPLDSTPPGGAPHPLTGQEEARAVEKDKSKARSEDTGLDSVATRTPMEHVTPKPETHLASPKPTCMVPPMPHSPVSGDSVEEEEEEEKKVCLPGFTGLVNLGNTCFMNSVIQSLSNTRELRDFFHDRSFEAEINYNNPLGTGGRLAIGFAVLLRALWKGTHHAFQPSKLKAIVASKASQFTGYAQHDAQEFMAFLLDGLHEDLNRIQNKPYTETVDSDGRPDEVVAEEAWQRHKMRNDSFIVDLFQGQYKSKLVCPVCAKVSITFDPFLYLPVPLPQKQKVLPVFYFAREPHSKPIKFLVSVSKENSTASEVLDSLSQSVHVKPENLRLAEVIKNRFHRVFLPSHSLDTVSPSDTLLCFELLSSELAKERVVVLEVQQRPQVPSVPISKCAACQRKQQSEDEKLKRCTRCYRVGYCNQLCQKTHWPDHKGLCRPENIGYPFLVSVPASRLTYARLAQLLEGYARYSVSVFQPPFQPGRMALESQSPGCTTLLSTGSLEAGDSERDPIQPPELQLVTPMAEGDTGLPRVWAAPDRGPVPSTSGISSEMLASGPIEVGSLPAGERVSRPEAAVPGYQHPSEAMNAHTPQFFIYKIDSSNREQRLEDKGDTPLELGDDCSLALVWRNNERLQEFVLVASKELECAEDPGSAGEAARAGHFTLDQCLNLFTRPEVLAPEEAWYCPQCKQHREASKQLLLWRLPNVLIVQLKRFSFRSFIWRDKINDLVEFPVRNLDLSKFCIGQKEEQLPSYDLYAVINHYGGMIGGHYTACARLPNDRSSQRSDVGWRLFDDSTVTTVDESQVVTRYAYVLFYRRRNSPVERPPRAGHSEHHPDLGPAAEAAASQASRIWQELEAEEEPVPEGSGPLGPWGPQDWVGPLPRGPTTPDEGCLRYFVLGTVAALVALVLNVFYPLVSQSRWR
# How it was run: (§1)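 Average log2 ratios of fragment over vehicle were obtained by unpaired t-test from global-median-normalised Spectronaut label-free quantities. Proteins with ≥2 unique peptides were included. HEK293T lysate (495 µg per sample) was treated in triplicate with fragment at 200 µM or vehicle for 3 h, then with Biotin-Ahx-Ub-VS at 0.5 µM final for 1 h, and labelled DUBs were NeutrAvidin-enriched and run by diaPASEF LC-MS/MS.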
# USP22 = molecular target: T2, USP22 (UniProt Q9UPT9)
# T2 sequence (whole entry): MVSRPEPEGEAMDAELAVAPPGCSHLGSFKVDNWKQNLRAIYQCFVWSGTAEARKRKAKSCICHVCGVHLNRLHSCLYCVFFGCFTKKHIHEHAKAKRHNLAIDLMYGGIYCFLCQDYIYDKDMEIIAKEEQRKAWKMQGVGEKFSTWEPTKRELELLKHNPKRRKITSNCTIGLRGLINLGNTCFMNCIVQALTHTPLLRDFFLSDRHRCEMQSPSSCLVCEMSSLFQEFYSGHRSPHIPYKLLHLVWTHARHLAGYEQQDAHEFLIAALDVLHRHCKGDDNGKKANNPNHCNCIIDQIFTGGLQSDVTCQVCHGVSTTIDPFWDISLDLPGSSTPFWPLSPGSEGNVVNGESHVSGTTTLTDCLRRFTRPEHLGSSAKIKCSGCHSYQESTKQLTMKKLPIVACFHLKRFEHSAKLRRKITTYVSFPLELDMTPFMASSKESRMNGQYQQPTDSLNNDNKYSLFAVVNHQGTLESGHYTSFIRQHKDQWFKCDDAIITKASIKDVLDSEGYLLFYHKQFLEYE
# How it was run: as §1
# USP24 = USP24 (UniProt Q9UPU5)
# How it was run: as §1
# USP25 = molecular target: T3, USP25 (UniProt Q9UHP3)
# T3 sequence (whole entry): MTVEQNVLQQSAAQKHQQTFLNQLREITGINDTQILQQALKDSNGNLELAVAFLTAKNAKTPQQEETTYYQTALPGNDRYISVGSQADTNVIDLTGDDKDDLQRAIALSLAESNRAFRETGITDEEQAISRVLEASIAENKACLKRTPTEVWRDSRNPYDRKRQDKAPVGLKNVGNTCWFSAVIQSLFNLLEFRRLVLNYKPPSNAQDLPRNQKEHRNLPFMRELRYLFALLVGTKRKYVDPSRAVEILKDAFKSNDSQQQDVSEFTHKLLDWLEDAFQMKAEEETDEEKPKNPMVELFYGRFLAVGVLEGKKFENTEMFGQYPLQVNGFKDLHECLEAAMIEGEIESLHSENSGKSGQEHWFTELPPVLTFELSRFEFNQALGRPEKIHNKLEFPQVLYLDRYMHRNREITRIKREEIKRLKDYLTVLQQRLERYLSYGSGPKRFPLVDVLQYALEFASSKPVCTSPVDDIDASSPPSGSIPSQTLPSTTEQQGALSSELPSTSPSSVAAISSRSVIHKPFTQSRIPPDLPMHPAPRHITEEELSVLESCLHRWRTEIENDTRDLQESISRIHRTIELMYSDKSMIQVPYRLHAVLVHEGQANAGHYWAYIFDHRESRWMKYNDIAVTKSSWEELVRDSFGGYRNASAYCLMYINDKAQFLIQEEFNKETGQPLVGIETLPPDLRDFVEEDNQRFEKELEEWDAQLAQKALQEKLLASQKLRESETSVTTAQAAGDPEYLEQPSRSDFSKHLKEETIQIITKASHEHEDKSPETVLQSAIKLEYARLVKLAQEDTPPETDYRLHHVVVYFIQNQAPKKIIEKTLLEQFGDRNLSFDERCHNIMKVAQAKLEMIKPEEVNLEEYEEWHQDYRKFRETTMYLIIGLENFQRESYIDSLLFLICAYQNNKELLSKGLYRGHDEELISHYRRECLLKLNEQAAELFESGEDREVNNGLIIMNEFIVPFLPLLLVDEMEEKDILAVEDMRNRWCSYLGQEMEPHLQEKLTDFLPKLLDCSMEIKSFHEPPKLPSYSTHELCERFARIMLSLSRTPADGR
# How it was run: as §1
# USP28 = molecular target: T4, USP28 (UniProt Q96RU2)
# T4 sequence (whole entry): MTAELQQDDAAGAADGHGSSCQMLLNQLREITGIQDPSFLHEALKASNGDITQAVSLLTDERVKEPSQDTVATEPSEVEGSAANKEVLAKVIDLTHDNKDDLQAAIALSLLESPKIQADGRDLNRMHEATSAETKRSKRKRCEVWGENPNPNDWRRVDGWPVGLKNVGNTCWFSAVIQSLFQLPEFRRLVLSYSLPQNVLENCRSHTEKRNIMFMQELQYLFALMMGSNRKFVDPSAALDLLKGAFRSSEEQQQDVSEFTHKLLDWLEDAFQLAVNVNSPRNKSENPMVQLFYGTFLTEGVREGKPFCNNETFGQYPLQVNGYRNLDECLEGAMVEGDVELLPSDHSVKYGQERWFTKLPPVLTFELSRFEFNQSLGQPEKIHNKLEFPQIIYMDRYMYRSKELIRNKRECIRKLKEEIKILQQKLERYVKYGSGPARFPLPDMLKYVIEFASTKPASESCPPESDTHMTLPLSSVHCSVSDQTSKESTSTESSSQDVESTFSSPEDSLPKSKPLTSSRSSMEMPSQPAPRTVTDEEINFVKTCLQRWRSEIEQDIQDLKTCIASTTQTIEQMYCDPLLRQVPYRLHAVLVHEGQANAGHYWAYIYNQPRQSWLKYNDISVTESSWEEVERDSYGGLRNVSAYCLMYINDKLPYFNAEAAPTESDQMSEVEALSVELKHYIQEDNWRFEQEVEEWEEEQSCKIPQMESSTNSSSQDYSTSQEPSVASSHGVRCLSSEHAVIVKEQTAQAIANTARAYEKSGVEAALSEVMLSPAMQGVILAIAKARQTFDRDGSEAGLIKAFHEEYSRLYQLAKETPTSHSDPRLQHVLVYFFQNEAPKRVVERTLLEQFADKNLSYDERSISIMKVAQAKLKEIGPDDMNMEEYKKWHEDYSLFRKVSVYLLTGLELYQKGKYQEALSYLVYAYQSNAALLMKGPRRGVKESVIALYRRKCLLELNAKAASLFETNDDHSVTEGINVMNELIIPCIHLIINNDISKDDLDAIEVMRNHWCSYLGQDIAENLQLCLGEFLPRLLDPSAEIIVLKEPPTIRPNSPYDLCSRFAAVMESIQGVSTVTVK
# How it was run: as §1
# Chain of USP24 (Q9UPU5 whole entry): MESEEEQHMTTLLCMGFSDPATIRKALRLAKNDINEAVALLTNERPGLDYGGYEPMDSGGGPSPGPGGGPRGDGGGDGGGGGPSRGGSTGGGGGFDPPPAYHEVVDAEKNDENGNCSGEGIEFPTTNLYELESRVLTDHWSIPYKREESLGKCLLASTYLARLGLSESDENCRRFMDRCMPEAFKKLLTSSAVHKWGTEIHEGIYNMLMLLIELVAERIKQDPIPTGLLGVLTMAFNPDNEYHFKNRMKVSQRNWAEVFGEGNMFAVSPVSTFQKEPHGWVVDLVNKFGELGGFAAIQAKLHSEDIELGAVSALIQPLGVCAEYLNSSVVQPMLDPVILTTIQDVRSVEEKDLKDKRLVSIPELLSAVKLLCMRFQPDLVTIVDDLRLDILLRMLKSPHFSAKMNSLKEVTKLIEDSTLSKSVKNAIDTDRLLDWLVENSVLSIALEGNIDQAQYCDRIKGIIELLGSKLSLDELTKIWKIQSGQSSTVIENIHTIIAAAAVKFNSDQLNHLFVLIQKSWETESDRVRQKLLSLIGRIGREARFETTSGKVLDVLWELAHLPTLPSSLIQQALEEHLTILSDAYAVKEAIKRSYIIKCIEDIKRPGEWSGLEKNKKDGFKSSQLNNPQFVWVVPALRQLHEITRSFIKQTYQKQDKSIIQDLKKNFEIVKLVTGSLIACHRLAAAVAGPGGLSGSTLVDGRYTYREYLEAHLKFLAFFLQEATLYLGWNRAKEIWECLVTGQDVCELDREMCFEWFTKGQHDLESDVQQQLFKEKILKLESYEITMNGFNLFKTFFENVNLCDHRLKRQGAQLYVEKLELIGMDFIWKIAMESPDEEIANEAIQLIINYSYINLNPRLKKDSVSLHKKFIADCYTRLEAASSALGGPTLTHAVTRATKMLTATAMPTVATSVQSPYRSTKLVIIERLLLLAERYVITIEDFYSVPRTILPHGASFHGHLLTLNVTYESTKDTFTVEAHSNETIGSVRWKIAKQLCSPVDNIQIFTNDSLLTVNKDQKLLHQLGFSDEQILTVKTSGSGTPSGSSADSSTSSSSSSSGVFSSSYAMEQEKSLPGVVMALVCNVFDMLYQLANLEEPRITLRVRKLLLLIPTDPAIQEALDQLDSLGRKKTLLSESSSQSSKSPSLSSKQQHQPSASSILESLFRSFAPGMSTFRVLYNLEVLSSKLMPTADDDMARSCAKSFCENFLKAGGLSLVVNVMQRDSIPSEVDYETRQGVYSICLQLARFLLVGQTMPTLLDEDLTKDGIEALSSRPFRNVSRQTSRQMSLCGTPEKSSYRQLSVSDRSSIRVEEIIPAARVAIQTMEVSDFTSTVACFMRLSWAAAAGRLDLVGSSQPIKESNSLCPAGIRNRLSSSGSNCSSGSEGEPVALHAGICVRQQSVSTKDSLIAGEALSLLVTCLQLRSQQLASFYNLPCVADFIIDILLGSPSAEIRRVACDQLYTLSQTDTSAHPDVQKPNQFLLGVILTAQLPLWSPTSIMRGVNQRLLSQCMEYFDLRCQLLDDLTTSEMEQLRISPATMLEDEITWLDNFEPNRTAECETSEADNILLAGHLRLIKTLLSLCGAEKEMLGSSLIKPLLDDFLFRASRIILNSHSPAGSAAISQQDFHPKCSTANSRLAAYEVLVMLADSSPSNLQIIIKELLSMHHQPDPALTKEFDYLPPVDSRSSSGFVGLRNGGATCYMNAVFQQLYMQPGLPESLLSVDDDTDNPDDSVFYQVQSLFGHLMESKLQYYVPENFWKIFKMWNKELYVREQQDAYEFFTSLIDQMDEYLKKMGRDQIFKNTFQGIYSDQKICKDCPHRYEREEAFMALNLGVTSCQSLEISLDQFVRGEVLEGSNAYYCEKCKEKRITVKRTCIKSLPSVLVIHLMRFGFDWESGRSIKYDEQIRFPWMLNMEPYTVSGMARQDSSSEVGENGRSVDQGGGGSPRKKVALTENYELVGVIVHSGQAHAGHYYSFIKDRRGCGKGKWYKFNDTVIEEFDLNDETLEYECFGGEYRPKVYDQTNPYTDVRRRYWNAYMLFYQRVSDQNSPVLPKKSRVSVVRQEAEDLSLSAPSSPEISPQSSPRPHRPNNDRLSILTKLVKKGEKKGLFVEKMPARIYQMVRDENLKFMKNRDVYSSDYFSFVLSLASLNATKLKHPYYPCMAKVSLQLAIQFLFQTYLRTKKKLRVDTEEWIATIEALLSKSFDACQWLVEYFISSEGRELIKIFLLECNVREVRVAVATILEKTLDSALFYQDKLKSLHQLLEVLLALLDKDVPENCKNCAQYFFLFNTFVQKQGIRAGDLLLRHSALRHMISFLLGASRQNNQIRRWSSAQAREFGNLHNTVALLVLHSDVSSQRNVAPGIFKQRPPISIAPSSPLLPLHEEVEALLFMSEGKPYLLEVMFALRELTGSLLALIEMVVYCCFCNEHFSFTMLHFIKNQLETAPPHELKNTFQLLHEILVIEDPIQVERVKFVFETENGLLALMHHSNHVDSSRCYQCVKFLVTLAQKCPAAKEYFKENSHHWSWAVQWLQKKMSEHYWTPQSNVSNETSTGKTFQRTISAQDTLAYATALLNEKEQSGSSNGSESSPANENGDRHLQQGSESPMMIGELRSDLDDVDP
smiles,measurement,setting,value
Cn1cc(CN(Cc2ccc(Cl)cc2)C(=O)CCl)cn1,log2 ratio of Biotin-Ahx-Ub-VS probe labelling,USP19,-0.653
same,log2 ratio of Biotin-Ahx-Ub-VS probe labelling,USP22,0.0724
same,log2 ratio of Biotin-Ahx-Ub-VS probe labelling,USP24,-1.49 (active)
same,log2 ratio of Biotin-Ahx-Ub-VS probe labelling,USP25,-0.161
same,log2 ratio of Biotin-Ahx-Ub-VS probe labelling,USP28,-0.648
